# Results: PubChem BioAssay (NCI)
# About 83,000 compounds went through this panel and 20% of them were active in at least one assay; those are over-represented in the sample as a whole.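 Interpretation: 100, growth as untreated; towards 0, rising growth inhibition; 0, no net growth; 0 to -100, cell death. Compounds scoring below 10 were considered active.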 Values without a mark were called inactive. The source made the active and inactive calls.
# System: HL-60(TB) leukemia
# Assay: NCI-60 one-dose screen, 48 h (100 = growth as untreated, 0 = no growth, -100 = all killed)
# Settings: 10 µM unless noted
row,SMILES,growth
1,Fc1ccc2[nH]cc(-c3nc(-c4c[nH]c5ncccc45)cs3)c2c1,14%
2,COc1cccc(-c2nn(-c3ccccc3)cc2-c2ccnc(NCCCO)c2)c1,-7.94% (active)
3,O=C1NC(=S)S/C1=C\N1N=C(c2ccc(Cl)cc2)CC1c1ccc(F)cc1 (configuration not stated),99.5%
4,CC(C)(C)OC(=O)NCCc1ccc(N=C=S)cc1,19.8%
5,COc1cc(C=C2C(=O)N(C)C(=O)N(C)C2=O)cc(CN2CCCCC2)c1O,96.3%
6,CC(C)(C)OC(=O)N1CC(Cn2cc(C(F)(F)F)c3c(Cl)ncnc32)C1,-67.5% (active)
7,O=c1cc(-c2ccc(Cl)cc2)[nH]c2ccccc12,44.3%
8,CCN(CC)CCOc1ccc2ccc(=O)oc2c1,3.42% (active)
9,N/C(=N\c1nc2ccccc2s1)NC(=O)Nc1ccccc1,12.8%
10,NC(=S)N/N=C/c1cn(-c2ccccc2)nc1-c1cc2ccccc2oc1=O,20.4%
11,CCCCCCNC(=O)Oc1ccc(/C(=C(/CC)Cc2ccccc2)c2ccc(OCCN3CCCCC3)cc2)cc1,75.1%
12,CCc1ccc(C2=C/C(=C/c3ccc(Cl)cc3)C(=O)N2CCc2ccc(S(N)(=O)=O)cc2)cc1,-18.9% (active)
13,O=c1[nH]c(=S)c2c(n1CCCO)CCC2,95.6%
14,CCC1=C(c2ccc(OC)cc2)C(C)Oc2cc(OC(C)=O)ccc21 (configuration not stated),56.7%
15,COC(=O)C1Cc2ccccc2CN1C(=O)c1ccc2c(c1)Cc1ccccc1-2 (configuration not stated),13.4% [50 µM]
16,[O-][n+]1c2ccccc2[n+]([O-])c2c3ccccc3[nH]c21,100%
17,COc1cccc(CC(C)=C(c2ccc(OCCCN(C)C)cc2)c2ccc(OCCCN(C)C)cc2)c1,-68% (active)
18,CC(O)CN(CC(C)O)N(CC(C)O)CC(C)O (configuration not stated),102%
19,OCCNc1ccccc1,100%
20,CN1CCN(C)c2cncc(Br)c2C1=O,96.4%
21,OC(CCN1CCCCC1)(c1ccccc1)c1ccccc1,130%
22,CNC(=O)NN,64%
23,OCCNc1nc(NCCO)nc(Nc2ccc(C3=NN(c4cc(Cl)cc(Cl)c4)C(c4ccccc4)C3)cc2)n1 (configuration not stated),61.7%
24,Cc1cccc(CN(Nc2ccccc2)c2ccccc2)n1,91.9%
25,Nc1ccc(N=Nc2ccc(S(=O)(=O)O)cc2)c2ccccc12,62.8%
26,N=C(N)c1ccc(OCCSCCOc2ccc(C(=N)N)cc2)cc1,77.9%
27,Cc1ccc2nc(-[n+]3cc4ccccc4cc3C)ccc2c1,0.144% (active)
